Test results: PubChem BioAssay (Tox21)
Results filed as inconclusive are left out. Activity calls are given as the source filed them. Unless noted, the call rests on the fitted dose curve; in most records, active means well fitted curve in the direction sought with a large enough effect in the repeat runs; inconclusive means weak or mixed curves; inactive means no such curve, though single readings can be large; an effect the other way counts as inactive or inconclusive.

Assays:
[1] = qHTS assay to identify small molecule agonists of the hypoxia (HIF-1) signaling pathway - cell viability counter screen (AID 1224844; calls by dose curve; further: nearly all actives have a fitted effect of over 50% in size)
In short: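 Tox21 10K compounds were added to HRE-bla ME-180 cells (0.5% dialyzed FBS) and incubated 17 hrs at 37C; ATP-based CellTiter-Glo luminescence then reported cell viability in the same wells.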

[2] = qHTS assay to identify small molecule agonists of H2AX (AID 1224845; active means well fitted activation curve with a large enough effect in the signal ratio in the repeat runs, not every such curve was filed as active; the % refers to the signal ratio)
In short: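 Phospho-H2AX Ser139 measured by HTRF (ex 320 nm; em 665 and 620 nm) after 24 hr antibody incubation. Compounds, 15 concentrations, 0.76% DMSO, were applied to CHO-K1 cells for 3hr at 37C before lysis.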

[3] = qHTS assay to identify small molecule agonists of the hypoxia (HIF-1) signaling pathway (AID 1224846; active means well fitted activation curve with a large enough effect in the signal ratio in the repeat runs, not every such curve was filed as active; the % refers to the signal ratio)
In short: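 Steps: seed ME-180 HRE-bla cells (2,000/well, 0.5% dialyzed FBS); incubate 5 hrs at 37C; pin-transfer compounds or DMSO; incubate 17 hrs; add LiveBLAzer B/G substrate CCF4-AM; measure reporter activation by FRET.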

[4] = qHTS assay to identify small molecule agonists of H2AX - cell viability counter screen (AID 1224847; calls by dose curve;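 further: wild-type CHO-K1 cells; top concentration of the series differs between compounds; nearly all actives have a fitted effect of over 30% in size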)
In short: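 Counter-screen for viability: CellTiter-Glo ATP luminescence read after 3 h compound treatment (15-point titration, 0.76% DMSO final) of CHO-K1 cells at 37C, with 30 min room-temperature reagent incubation.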

[5] = qHTS assay to identify small molecule antagonists of the estrogen related receptor (ERR) signaling pathway from Tox21 library (AID 1224848); further: nearly all actives have a fitted effect of over 50% in size
In short: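 Antagonist-mode screen of the Tox21 10K library in an NTP-provided ERR reporter cell line; 18 h compound exposure at 37 C, luminescence measured with ONE-Glo.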

[6] = qHTS assay to identify small molecule agonists of the estrogen related receptor (ERR) signaling pathway from Tox21 library (AID 1224849; calls by dose curve; further: nearly all actives have a fitted effect of over 15% in size); details: ERR reporter cell line, ONE-Glo luciferase, 18 h; at 92.4 µM (top of the series) unless noted
In short: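 Agonist signal is luciferase luminescence from an ERR reporter cell line treated 18 h at 37 C with DMSO-dissolved compounds, read 30 min after ONE-Glo addition at room temperature.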

[7] = qHTS RealTime-Glo MT Cell Viability Assay in HepG2 cells - 24 hour (AID 1224867); further: nearly all actives have a fitted effect of over 50% in size
In short: (§1)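 Viability was tracked continuously by NanoLuc luminescence from prosubstrate reduced by living HepG2 cells, at successive time points over 40 h of compound exposure. Cells with reagent were preincubated 5 h at 37 °C before compound addition.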

[8] = qHTS RealTime-Glo MT Cell Viability Assay in HEK293 cells - 32 hour (AID 1224868); further: top concentration of the series differs between compounds; nearly all actives have a fitted effect of over 50% in size
In short: (§2)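 Viability tracked continuously by luminescence as live cells reduce a prosubstrate for NanoLuc; HEK293 cells preincubated 5 h, compound-treated at 37 C, and read at 0, 8, 16, 24, 32 and 40 h.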

[9] = qHTS RealTime-Glo MT Cell Viability Assay in HepG2 cells - 40 hour (AID 1224870); further: nearly all actives have a fitted effect of over 50% in size
In short: (§3)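 Real-time viability: cells seeded at 600 per well together with NanoLuc and cell-permeant prosubstrate, compounds added after 5 h incubation. Luminescence tracked at 0, 8, 16, 24, 32 and 40 h of exposure.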

[10] = A CellTox Green Cytotoxicity Assay to monitor cytotoxicity in HEK293 cells - 40 hour (AID 1224871); further: nearly all actives have a fitted effect of over 45% in size
In short: (§4)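 Cytotoxicity was tracked continuously in HEK293 cells by a DNA-binding dye excluded from viable cells. Compounds were transferred in DMSO 5 h after seeding; fluorescence was recorded at intervals up to 40 h.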

[11] = qHTS RealTime-Glo MT Cell Viability Assay in HEK293 cells - 16 hour (AID 1224872)
In short: as §2

[12] = qHTS RealTime-Glo MT Cell Viability Assay in HepG2 cells - 8 hour (AID 1224873); further: nearly all actives have a fitted effect of over 55% in size
In short: as §3

[13] = qHTS RealTime-Glo MT Cell Viability Assay in HEK293 cells - 40 hour (AID 1224874); details: RealTime-Glo luminescence; max response: stronger effect = lower value; further: nearly all actives have a fitted effect of over 50% in size
In short: (§5)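 Nonlytic bioluminescent viability monitoring. HEK293 at 600 cells/well with reagent; 5 h settle; compound transfer by pintool; plates held at 37 C and read at set time points.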

[14] = qHTS RealTime-Glo MT Cell Viability Assay in HepG2 cells - 32 hour (AID 1224877); further: nearly all actives have a fitted effect of over 55% in size
In short: as §1

[15] = A CellTox Green Cytotoxicity Assay to monitor cytotoxicity in HepG2 cells - 24 hour (AID 1224878); further: nearly all actives have a fitted effect of over 45% in size
In short: (§6)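 Real-time, homogeneous cytotoxicity readout: dead-cell DNA staining by CellTox Green in HepG2 monolayers, fluorescence measured at timed intervals up to 40 h of continuous compound exposure.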

[16] = A CellTox Green Cytotoxicity Assay to monitor cytotoxicity in HepG2 cells - 40 hour (AID 1224879); further: nearly all actives have a fitted effect of over 40% in size
In short: as §6

[17] = qHTS RealTime-Glo MT Cell Viability Assay in HEK293 cells - 0 hour (AID 1224880); further: top concentration of the series differs between compounds; nearly all actives have a fitted effect of over 45% in size
In short: as §5

[18] = A CellTox Green Cytotoxicity Assay to monitor cytotoxicity in HEK293 cells - 0 hour (AID 1224869); further: nearly all actives have a fitted effect of over 50% in size
In short: as §4

[19] = A CellTox Green Cytotoxicity Assay to monitor cytotoxicity in HEK293 cells - 24 hour (AID 1224875); further: nearly all actives have a fitted effect of over 45% in size
In short: as §4

[20] = A CellTox Green Cytotoxicity Assay to monitor cytotoxicity in HepG2 cells - 16 hour (AID 1224876); further: nearly all actives have a fitted effect of over 45% in size
In short: as §6
On the % scale 0 is the no-effect control and ±100 the full control effect.

C[C@@H](c1ncncc1F)C(O)(Cn1cncn1)c1ccc(F)cc1F (stereo partly specified)
inactive: Potency [1] | Potency [2] | Potency [3] | Potency [4] | Potency [5] | activity change, positive = activation [6] -0.316% [at 42.5 µM] | Potency [7] | Potency [8] | Potency [9] | Potency [10] | Potency [11] | Potency [12] | max response [13] 3.08% | Potency [14] | Potency [15] | Potency [16] | Potency [17]

COC(C)(C)CCO
inactive: Potency [1] | Potency [2] | Potency [3] | Potency [4] | Potency [5] | activity change, positive = activation [6] 3.52% | Potency [8] | Potency [18] | Potency [9] | Potency [12] | max response [13] 1.17% | Potency [19] | Potency [20] | Potency [14] | Potency [15] | Potency [16] | Potency [17]

CCOc1ccc(N=Nc2ccc(/C=C/c3ccc(N=Nc4ccc(OCC)cc4)cc3S(=O)(=O)O)c(S(=O)(=O)O)c2)cc1
inactive: Potency [1] | Potency [2] | Potency [3] | Potency [4] | Potency [8] | Potency [18] | Potency [9] | Potency [10] | Potency [11] | Potency [12] | max response [13] -1.09% | Potency [19] | Potency [20] | Potency [15] | Potency [16] | Potency [17]

COCC(C)OC(C)=O (stereo unspecified)
inactive: Potency [1] | Potency [2] | Potency [3] | Potency [4] | Potency [7] | Potency [8] | Potency [18] | Potency [9] | Potency [10] | Potency [12] | max response [13] 8.38% | Potency [20] | Potency [14] | Potency [15] | Potency [16]

CC(C)(COC(=O)c1ccccc1)COC(=O)c1ccccc1
inactive: Potency [1] | Potency [2] | Potency [3] | Potency [4] | Potency [7] | Potency [8] | Potency [9] | Potency [10] | max response [13] -28.7% | Potency [19] | Potency [20] | Potency [14] | Potency [15] | Potency [16] | Potency [17]

CCCCCCCCCCO[C@@H]1O[C@H](CO)[C@@H](O)[C@H](O)[C@H]1O
inactive: Potency [1] | Potency [2] | Potency [3] | Potency [4] | Potency [7] | Potency [18] | Potency [9] | Potency [11] | Potency [12] | Potency [20] | Potency [14] | Potency [15] | Potency [16] | Potency [17]

CC(C)(C)OCC1CO1 (stereo unspecified)
inactive: Potency [1] | Potency [2] | Potency [3] | Potency [4] | Potency [7] | Potency [8] | Potency [18] | Potency [9] | Potency [10] | Potency [11] | Potency [12] | max response [13] -2.11% | Potency [19] | Potency [14] | Potency [15] | Potency [16]

Cc1[nH]c(C)c(Cl)c(=O)c1Cl
inactive: activity change, negative = cytotoxicity [1] 12.4% [at 15.8 µM] | activation (H2AX phosphorylation) [2] 1.85% [at 31.6 µM] | activation [3] -0.25% [at 15.8 µM] | activity change, negative = cytotoxicity [4] -0.294% [at 31.6 µM] | activity change, negative = cytotoxicity [7] 3.53% [at 15.8 µM] | activity change, negative = cytotoxic [8] -20.8% [at 15.8 µM] | cytotoxicity [18] 2.83% [at 15.8 µM] | activity change, negative = cytotoxic [9] 1.26% [at 15.8 µM] | cytotoxicity increase [10] -3.34% [at 15.8 µM] | max response [13] -19.8% | activity change [19] -5.28% [at 15.8 µM, stronger effect = higher value] | cytotoxicity increase [20] -3.96% [at 15.8 µM] | activity change, negative = cytotoxic [14] 3.22% [at 15.8 µM] | cytotoxicity [15] -5.69% [at 15.8 µM] | cytotoxicity increase [16] -5.76% [at 15.8 µM] | activity change, negative = cytotoxicity [17] 7.46% [at 15.8 µM]
